The values below come from ChEMBL document CHEMBL1201862, “PubChem BioAssay data set” (2004).

The whole screen tested about 58,000 sequences, of which about 4,100 (7.1%) were called active. No stated cut-off is given here; in the data, active = GI50 up to about 1.1 µM and inactive = higher. Not all results are given here. Entries with a potency or affinity are not part of this list.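 Protocol summary: plate cells (96-well), add compound at 5 concentrations, incubate 48 h, interpolate endpoints linearly. At the GI50, growth is halved.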

The test relates to U-251. Put plainly: NCI tumour cell line growth inhibition, 48 h.
Turning to “[Bis(aminomethyl)diethylsilane]tetrachloroplatinum(IV), CHEMBL2146203”, the GI50 came to 2 µM.

Regarding “[Bis(aminomethyl)pentamethylenesilane]tetrachloropaltinum(IV), CHEMBL2146204”, the GI50 was determined as 2.94 µM.

For “[Bis(aminomethyl)tetramethylenesilane]tetrachloropaltinum(IV), CHEMBL2146189”, the GI50 came out at 3.59 µM.

As to “[Bis(aminomethyl)ethylmethylsilane]tetrachloroplatinum(IV), CHEMBL2146192”, the GI50 turned out to be 6.07 µM.

As for CISPLATIN, CHEMBL11359, the GI50 came to 1.92 µM.

As to “cis-Bis[[(trimethylsilyl)methyl]amino]tetrachloroplatinum(IV), CHEMBL2146191”, the GI50 was determined as 14.9 µM.

“[Bis(aminomethyl)dimethylsilane]dichloroplatinum (II), CHEMBL2146201” had a GI50 of 33.5 µM.

“[Bis(aminomethyl)tetramethylenesilane]dichloropaltinum(II), CHEMBL2146205” yielded a GI50 of 30.3 µM.

The substance “[Bis(aminomethyl)dimethylsilane]tetrachloroplatinum(IV), CHEMBL2146190” registered a GI50 of 9.42 µM.

Substance “mu-(1,7-nanodiamine-N,N')bis-(cis-aminedichloroplatimum (II)), CHEMBL2146215” came in with a GI50 of 10.3 µM.

In the case of “[Bis(aminomethyl)pentamethylenesilane]dichloropaltinum(II), CHEMBL2146202”, the GI50 was found to be 2.93 µM.
